From the supplement of paper PMC12340860
± gives the standard deviation of the averaged measurements.

What follows are molecules tested on Caenorhabditis elegans infected with Nematocida parisii (assay: progeny production of N. parisii-infected C. elegans relative to uninfected control; higher = stronger inhibition of microsporidia infection (rescue of reproduction)). Conditions: 60 µM; incubation time 5 days; spore dose (spores/uL): 18000.
Experimental: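 C. elegans N2 L1 larvae (100 per well, 96-well plate, K-medium with 5x E. coli OP50, 1% DMSO) were infected with Nematocida parisii spores (18,000 spores/uL) that had been pre-incubated for 1 h with each BU-CMD library compound at 60 uM. Plates were incubated 5 days at 21 C with shaking. Progeny were stained with rose bengal, scanned on a flatbed scanner and counted with WorMachine. Progeny number is expressed as % of uninfected DMSO controls on the same plate; three biological replicates per compound; hits were compounds with at least 60% progeny production.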

| Compound | progeny production [%] |
| --- | --- |
| COC(=O)[C@@H]1[C@@H](c2ccccc2)[C@]2(c3ccc(OC)cc3)Oc3cc(OC)cc(OC)c3[C@@]23N=C(C2CC2)N[C@@]13O | 8.05 ± 3.6 |
| CONC(=O)[C@H]1[C@@H](O)[C@@]2(O)c3c(OC)cc(OC)cc3O[C@@]2(c2ccc(OC)cc2)[C@@H]1c1ccccc1 | 13.2 ± 4.2 |
| COC(=O)[C@@H]1[C@@H](c2ccccc2)[C@]2(c3ccc(OC)cc3)Oc3cc(OC)cc(OC)c3[C@@]23N=C(C)N[C@@]13O | 14.3 ± 4 |
